{
  "source": "ChEMBL document CHEMBL3988442",
  "about": "“University of Dundee, Small-Polar-MMV Screening Library” (2021)",
  "data": [
    {"target": "T1, Aspartate--tRNA(Asp/Asn) ligase (Mycobacterium tuberculosis (strain ATCC 25618 / H37Rv)) (UniProt P9WFW3)", "T1 sequence (whole entry)": "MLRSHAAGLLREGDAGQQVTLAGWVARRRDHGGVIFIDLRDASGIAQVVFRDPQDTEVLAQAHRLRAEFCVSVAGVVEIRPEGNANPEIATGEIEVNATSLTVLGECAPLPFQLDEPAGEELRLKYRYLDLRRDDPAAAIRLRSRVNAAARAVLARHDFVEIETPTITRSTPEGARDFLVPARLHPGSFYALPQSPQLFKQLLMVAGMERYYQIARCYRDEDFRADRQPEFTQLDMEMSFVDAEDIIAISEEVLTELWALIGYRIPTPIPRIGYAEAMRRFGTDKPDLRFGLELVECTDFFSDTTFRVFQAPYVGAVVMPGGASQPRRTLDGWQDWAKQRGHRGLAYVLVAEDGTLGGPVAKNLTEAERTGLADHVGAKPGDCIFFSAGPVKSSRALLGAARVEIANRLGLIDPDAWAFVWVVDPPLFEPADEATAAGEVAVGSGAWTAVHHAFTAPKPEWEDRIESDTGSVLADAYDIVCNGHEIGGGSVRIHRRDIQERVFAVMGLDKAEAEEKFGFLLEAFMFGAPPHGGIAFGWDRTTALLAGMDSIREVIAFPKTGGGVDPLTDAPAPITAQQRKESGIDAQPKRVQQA", "assay": "Assay for Asp RNA synthetase-1 from Mycobacterium tuberculosis", "assay_type": "functional", "parameters": "scale not given: direction of the effect not stated beside the values", "settings": "30 µM", "units": {"Percent Effect": "%"}, "values": [
      {"smiles": "c1ccc(N2CCCC3(COCCN(c4nccs4)C3)C2)nc1", "note": "(stereo not given)", "Percent Effect": 3.08},
      {"smiles": "Cc1cnc(NC(=O)N2CCCC2)s1", "Percent Effect": 1.37},
      {"smiles": "COCC(=O)NCCn1ccc2c(OC)cccc21", "Percent Effect": -1.31},
      {"smiles": "COc1ccc(CNCc2ccnc(N3CCOCC3)c2)cc1OC", "Percent Effect": -2.66},
      {"smiles": "COc1ccc(OCc2nc(C(=O)N3CC[C@H](O)[C@@H](O)C3)co2)cc1", "Percent Effect": -0.903},
      {"smiles": "CCC(CC)c1cc(C(=O)N2CCCC(n3cncn3)C2)on1", "note": "(stereo not given)", "Percent Effect": -5.51},
      {"smiles": "Cc1csc(C2CCCN(C(=O)c3cnc4n[nH]c(C)c4c3)C2)n1", "note": "(stereo not given)", "Percent Effect": 0.533},
      {"smiles": "COc1cccc(-c2nc(C)c(C(=O)NC(CO)CCSC)s2)c1", "note": "(stereo not given)", "Percent Effect": -3.69},
      {"smiles": "O=C(CCNc1ncccn1)N1CCCC(n2ccnc2)C1", "note": "(stereo not given)", "Percent Effect": 1.03},
      {"smiles": "Cc1cncc(C(=O)N2Cc3ccccc3C3(CCN(C)CC3)C2)c1", "Percent Effect": -2.03},
      {"smiles": "Cc1ccc(-c2nnc(CN3CCc4cnc(C)nc4C3)o2)cc1", "Percent Effect": 2.13},
      {"smiles": "COCCNC(=O)Nc1ccc(-n2cncn2)c(F)c1", "Percent Effect": -2.66},
      {"smiles": "CC(C)(C)c1n[nH]c(C2CN(C(=O)CCC3CC3)CCO2)n1", "note": "(stereo not given)", "Percent Effect": -3.75},
      {"smiles": "O=C(c1ccc[nH]1)N1C[C@H](OCc2cccnc2)[C@H]2COC[C@H]21", "Percent Effect": 2.69},
      {"smiles": "CSCCC(=O)N1CCCC1c1ccsc1", "note": "(stereo not given)", "Percent Effect": 2.62},
      {"smiles": "CN1[C@H](CN2CCCC2)C[C@@H]2CN(C(=O)Cc3cccs3)CC[C@@H]21", "Percent Effect": 3.89},
      {"smiles": "Cc1ccc(C)c(CNC(=O)NC(C)(C(=O)O)c2ccco2)c1", "note": "(stereo not given)", "Percent Effect": 4.16},
      {"smiles": "Cc1cn2c(n1)CCC(NC(=O)c1ccc(CS(C)(=O)=O)o1)C2", "note": "(stereo not given)", "Percent Effect": -4.46},
      {"smiles": "Cc1nc[nH]c1CN1CCN(C(=O)CCC(F)(F)F)[C@H]2CS(=O)(=O)C[C@H]21", "Percent Effect": -2.31},
      {"smiles": "CCn1ncnc1C(C)NC(=O)C1CCN(C(=O)COC)CC1", "note": "(stereo not given)", "Percent Effect": 6.73},
      {"smiles": "O=C(NCCn1ccnc1)N1CCCC1c1ccsc1", "note": "(stereo not given)", "Percent Effect": -7.57},
      {"smiles": "COCCNC(=O)c1ccc(C)c(-n2cccc2)c1", "Percent Effect": -0.779},
      {"smiles": "Cn1cnnc1S(=O)(=O)C1CCN(S(=O)(=O)C2CC2)CC1", "Percent Effect": -0.604},
      {"smiles": "NC(=O)COc1cccc(C(=O)N2CCCC(n3cccn3)C2)c1", "note": "(stereo not given)", "Percent Effect": -6},
      {"smiles": "Cc1ncc(CNC2CCCN(Cc3noc(C4CC4)n3)C2)s1", "note": "(stereo not given)", "Percent Effect": -4.12},
      {"smiles": "CCOc1nnc(CNC2CCCN(c3ccc(C)nn3)C2)s1", "note": "(stereo not given)", "Percent Effect": 9.48},
      {"smiles": "O=C1C[C@H]2[C@@H](CCN2C(=O)c2ccccc2)N1CCN1CCOCC1", "Percent Effect": -3.74},
      {"smiles": "COc1cccc2c1ccn2CCNC(=O)C(C)C", "Percent Effect": 6.33},
      {"smiles": "CNC(=O)[C@H]1C[C@@H]2CN(C(=O)c3ccco3)C[C@@H]2N1S(C)(=O)=O", "Percent Effect": -2.01},
      {"smiles": "Cc1nnc(C(C)N2CCN(Cc3ccc4c(c3)OCO4)CC2)o1", "note": "(stereo not given)", "Percent Effect": -0.657},
      {"smiles": "O=C(c1cc(Cl)c2c(c1)OCO2)N1CCCC(n2ccnc2)C1", "note": "(stereo not given)", "Percent Effect": -1.93},
      {"smiles": "O=C(c1ccc(F)c(F)c1)N1CCCSCC1CN1CCCC1", "note": "(stereo not given)", "Percent Effect": 3.66},
      {"smiles": "Cc1nn(C)c(C)c1C1COCCN1C(=O)c1n[nH]c2ccccc12", "note": "(stereo not given)", "Percent Effect": -1.46},
      {"smiles": "O=C(CCN1CCC(C(=O)c2cc(F)ccc2F)CC1)NC1CC1", "Percent Effect": 1.41},
      {"smiles": "Cc1ccc(S(=O)(=O)NC(=O)c2cccc3c2OCCO3)c(C)c1", "Percent Effect": -3.08},
      {"smiles": "N#Cc1ccnc(N2CCN(C(=O)Cc3ccc4c(c3)CCO4)CC2)c1", "Percent Effect": 0.144},
      {"smiles": "COc1c(CNCC(O)c2cccc(F)c2)c(C(C)C)nn1C", "note": "(stereo not given)", "Percent Effect": 7.7},
      {"smiles": "O=C(C1CCCc2[nH]ncc21)N1CCCCCC1", "note": "(stereo not given)", "Percent Effect": -0.324},
      {"smiles": "CCC(CC)c1cc(CNC(=O)N2CCOC(C)C2)on1", "note": "(stereo not given)", "Percent Effect": -0.437},
      {"smiles": "Cc1nn(C)c(N(C)C)c1CNCc1cccc(OCCN(C)C)c1", "Percent Effect": -1.92}
    ]},
    {"target": "Shiga toxin 2 (Escherichia coli O157:H7) (UniProt P09385+P09386)", "assay": "E. coli 0.157:H7 Shiga Toxin SOP - stx2 screening assay", "assay_type": "functional", "parameters": "scale not given: direction of the effect not stated beside the values", "settings": "30 µM", "units": {"Percent Effect": "%"}, "values": [
      {"smiles": "c1ccc(N2CCCC3(COCCN(c4nccs4)C3)C2)nc1", "note": "(stereo not given)", "Percent Effect": -3.13},
      {"smiles": "Cc1cnc(NC(=O)N2CCCC2)s1", "Percent Effect": 1.43},
      {"smiles": "COCC(=O)NCCn1ccc2c(OC)cccc21", "Percent Effect": -26.2},
      {"smiles": "COc1ccc(CNCc2ccnc(N3CCOCC3)c2)cc1OC", "Percent Effect": -52.5},
      {"smiles": "COc1ccc(OCc2nc(C(=O)N3CC[C@H](O)[C@@H](O)C3)co2)cc1", "Percent Effect": 8.98},
      {"smiles": "CCC(CC)c1cc(C(=O)N2CCCC(n3cncn3)C2)on1", "note": "(stereo not given)", "Percent Effect": -2.33},
      {"smiles": "Cc1csc(C2CCCN(C(=O)c3cnc4n[nH]c(C)c4c3)C2)n1", "note": "(stereo not given)", "Percent Effect": 21.9},
      {"smiles": "COc1cccc(-c2nc(C)c(C(=O)NC(CO)CCSC)s2)c1", "note": "(stereo not given)", "Percent Effect": -34.8},
      {"smiles": "O=C(CCNc1ncccn1)N1CCCC(n2ccnc2)C1", "note": "(stereo not given)", "Percent Effect": -9.67},
      {"smiles": "Cc1cncc(C(=O)N2Cc3ccccc3C3(CCN(C)CC3)C2)c1", "Percent Effect": -1.24},
      {"smiles": "Cc1ccc(-c2nnc(CN3CCc4cnc(C)nc4C3)o2)cc1", "Percent Effect": -61},
      {"smiles": "COCCNC(=O)Nc1ccc(-n2cncn2)c(F)c1", "Percent Effect": 12.3},
      {"smiles": "CC(C)(C)c1n[nH]c(C2CN(C(=O)CCC3CC3)CCO2)n1", "note": "(stereo not given)", "Percent Effect": 11.1},
      {"smiles": "O=C(c1ccc[nH]1)N1C[C@H](OCc2cccnc2)[C@H]2COC[C@H]21", "Percent Effect": -6.45},
      {"smiles": "CSCCC(=O)N1CCCC1c1ccsc1", "note": "(stereo not given)", "Percent Effect": 4.03},
      {"smiles": "CN1[C@H](CN2CCCC2)C[C@@H]2CN(C(=O)Cc3cccs3)CC[C@@H]21", "Percent Effect": -16},
      {"smiles": "Cc1ccc(C)c(CNC(=O)NC(C)(C(=O)O)c2ccco2)c1", "note": "(stereo not given)", "Percent Effect": 17},
      {"smiles": "Cc1cn2c(n1)CCC(NC(=O)c1ccc(CS(C)(=O)=O)o1)C2", "note": "(stereo not given)", "Percent Effect": 10.6},
      {"smiles": "Cc1nc[nH]c1CN1CCN(C(=O)CCC(F)(F)F)[C@H]2CS(=O)(=O)C[C@H]21", "Percent Effect": 17.8},
      {"smiles": "CCn1ncnc1C(C)NC(=O)C1CCN(C(=O)COC)CC1", "note": "(stereo not given)", "Percent Effect": 11.1},
      {"smiles": "O=C(NCCn1ccnc1)N1CCCC1c1ccsc1", "note": "(stereo not given)", "Percent Effect": -9.24},
      {"smiles": "COCCNC(=O)c1ccc(C)c(-n2cccc2)c1", "Percent Effect": -6.48},
      {"smiles": "Cn1cnnc1S(=O)(=O)C1CCN(S(=O)(=O)C2CC2)CC1", "Percent Effect": -7.38},
      {"smiles": "NC(=O)COc1cccc(C(=O)N2CCCC(n3cccn3)C2)c1", "note": "(stereo not given)", "Percent Effect": -18.8},
      {"smiles": "Cc1ncc(CNC2CCCN(Cc3noc(C4CC4)n3)C2)s1", "note": "(stereo not given)", "Percent Effect": 28.2},
      {"smiles": "CCOc1nnc(CNC2CCCN(c3ccc(C)nn3)C2)s1", "note": "(stereo not given)", "Percent Effect": 19.6},
      {"smiles": "O=C1C[C@H]2[C@@H](CCN2C(=O)c2ccccc2)N1CCN1CCOCC1", "Percent Effect": -0.799},
      {"smiles": "COc1cccc2c1ccn2CCNC(=O)C(C)C", "Percent Effect": -17},
      {"smiles": "CNC(=O)[C@H]1C[C@@H]2CN(C(=O)c3ccco3)C[C@@H]2N1S(C)(=O)=O", "Percent Effect": -24.9},
      {"smiles": "Cc1nnc(C(C)N2CCN(Cc3ccc4c(c3)OCO4)CC2)o1", "note": "(stereo not given)", "Percent Effect": 17.8},
      {"smiles": "O=C(c1cc(Cl)c2c(c1)OCO2)N1CCCC(n2ccnc2)C1", "note": "(stereo not given)", "Percent Effect": 4.72},
      {"smiles": "O=C(c1ccc(F)c(F)c1)N1CCCSCC1CN1CCCC1", "note": "(stereo not given)", "Percent Effect": 2.2},
      {"smiles": "Cc1nn(C)c(C)c1C1COCCN1C(=O)c1n[nH]c2ccccc12", "note": "(stereo not given)", "Percent Effect": -15.4},
      {"smiles": "O=C(CCN1CCC(C(=O)c2cc(F)ccc2F)CC1)NC1CC1", "Percent Effect": -24.2},
      {"smiles": "Cc1ccc(S(=O)(=O)NC(=O)c2cccc3c2OCCO3)c(C)c1", "Percent Effect": -9.09},
      {"smiles": "N#Cc1ccnc(N2CCN(C(=O)Cc3ccc4c(c3)CCO4)CC2)c1", "Percent Effect": 6.14},
      {"smiles": "COc1c(CNCC(O)c2cccc(F)c2)c(C(C)C)nn1C", "note": "(stereo not given)", "Percent Effect": 15.6},
      {"smiles": "O=C(C1CCCc2[nH]ncc21)N1CCCCCC1", "note": "(stereo not given)", "Percent Effect": 1.51},
      {"smiles": "CCC(CC)c1cc(CNC(=O)N2CCOC(C)C2)on1", "note": "(stereo not given)", "Percent Effect": -11.9},
      {"smiles": "Cc1nn(C)c(N(C)C)c1CNCc1cccc(OCCN(C)C)c1", "Percent Effect": 27.4}
    ]}
  ]
}
